Experimental data: PubChem BioAssay (Tox21)
Results filed as inconclusive are left out. Calls of active or inactive are those of the source. Calls come from the whole dose curve.

Experiment: qHTS assay to identify small molecule agonists of the hypoxia (HIF-1) signaling pathway - cell viability counter screen (AID 1224844); note: nearly all actives have a fitted effect of over 50% in size
Conditions: HRE-bla ME-180 viability, CellTiter-Glo luminescence, 17 h; series mostly up to 76.8 µM; activity change, negative = cytotoxicity: at the top concentration
From the text: National Center for Advancing Translational Sciences [NCATS]
NIH Chemical Genomics Center [NCGC]
U.S. Environmental Protection Agency [EPA]
National Institutes of Environmental Health Sciences [NIEHS]
National Toxicology Program [NTP]
U.S. Food and Drug Administration [FDA]
Hypoxia-inducible factor-1 (HIF-1) is the major hypoxia-regulated transcription factor that controls cellular responses to low oxygen concentration. HIF-1 is composed of two subunits: hypoxia responsive HIF-1-alpha and constitutively expressed HIF-1-beta, which is also known as aryl hydrocarbon receptor nuclear translocator. During hypoxic conditions, HIF-1-alpha heterodimerizes with HIF-1-beta and translocates into the nucleus where the HIF-1 complex binds to the hypoxia-response element (HRE) and activates expression of target genes such as VEGF (vascular endothelial growth factor). The HIF-1 pathway is essential to normal growth and development, and is involved in the pathophysiology of cancer, inflammation, and ischemia.
Using a beta-lactamase reporter-gene under control of the hypoxia response element, a cell-based assay [CellSensor(TM) HRE-bla ME-180 from Life Technologies, Carlsbad, CA] was used to measure hypoxia-induced signaling. Tox21 10K library compounds were measured for their ability to induce the reporter gene activity. The cytotoxicity of the Tox21 compound library against HRE-bla ME-180 cell line was tested in parallel by measuring cell viability using CellTiter-Glo assay (Promega, Madison, WI) in the same assay wells.
Tox21 Assay Protocol Summary:
HRE-bla ME-180 cells were dispensed at 2,000 cells per well in 6 uL of assay medium containing 0.5% dialyzed FBS into black wall/clear-bottom 1536-well plates using a Multidrop Combi (Thermo Scientific, Waltham, MA) dispenser. After the assay plates were incubated at 37C and 5% CO2 for 5 hrs, 23 nL of compounds dissolved in DMSO, positive controls or DMSO only was transferred to each well of the assay plate using a Pintool station (Kalypsys, San Diego, CA). The assay plates were incubated at 37C and 5% CO2 for 17 hrs. One uL of LiveBLAzerTM B/G FRET substrate (CCF4-AM) (Life Technologies) was added to each well using a Flying Reagent Dispenser (FRD, Aurora Discovery, San Diego, CA). After 2 hr incubation at room temperature, fluorescence intensity (405 nm excitation, 460 nm and 530 nm emissions) was measured using an Envision plate reader (PerkinElmer, Shelton, CT). For cytotoxicity, 4 ul/well of CellTiter-Glo reagent was added into the assay plates using an FRD. After 30 min incubation at room temperature, the luminescence intensity was measured using a ViewLux plate reader (PerkinElmer).
% is set by controls: 0 for no effect and ±100 for the full control effect.

Row | SMILES | activity change, negative = cytotoxicity
1 | CC1N=C(N)OC1c1ccccc1 (stereo not given) | -0.367% (inactive)
2 | CC1=C2[C@H]3OC(=O)[C@@H](C)[C@@H]3CC[C@@]2(C)C=CC1=O | 19.1% [at 35.3 µM] (inactive)
3 | CN(C)C(=O)Oc1cc(OC(=O)N(C)C)cc(C(O)CNC(C)(C)C)c1 (stereo not given) | -0.319% [at 35.3 µM] (inactive)
4 | CC[C@H](N)c1ccccc1 | 3.63% (inactive)
5 | O=C(O)CBr | 1.04% (inactive)
6 | CCOC1Oc2ccc(OS(C)(=O)=O)cc2C1(C)C (stereo not given) | 14.7% (inactive)
7 | CCCOC(=O)Cc1ccc(OCC(=O)N(CC)CC)c(OC)c1 | 2.74% [at 35.3 µM] (inactive)
8 | CC(C)(C)C(=O)C(Cl)Cl | 0.0006% (inactive)
9 | Nc1c(Cl)c(F)nc(OCC(=O)O)c1Cl | -8.62% (inactive)
10 | CCOC(=O)NC(C)(C)Cc1ccc(Cl)cc1 | 1.58% [at 35.3 µM] (inactive)
11 | O=P(O)(O)c1ccccc1 | -3.39% (inactive)
12 | CCOc1cc(OP(=S)(OC)OC)nc(CC)n1 | -4.41% (inactive)
13 | C=CCN1CC[C@]23CCCC[C@H]2[C@H]1Cc1ccc(O)cc13 | -0.664% [at 35.3 µM] (inactive)
14 | CC(C)(C)c1cc(O)ccc1O | 3.5% (inactive)
15 | N[C@@H]1C[C@H]1c1ccccc1 | -2.74% [at 35.3 µM] (inactive)
16 | C[C@@H](N)[C@@H](O)c1ccccc1 | 10.3% [at 35.3 µM] (inactive)
17 | CCCOC(=O)c1cncn1C(C)c1ccccc1 (stereo not given) | 4.66% [at 35.3 µM] (inactive)
18 | CCOC(=O)CCl | 5.14% (inactive)
19 | Clc1cc2c(cc1Cl)Oc1cc(Cl)c(Cl)cc1O2 | -17.7% [at 0.29 µM] (inactive)
20 | CCc1ccc(C2CCNCC2)cc1 | -0.164% [at 35.3 µM] (inactive)

Row | SMILES | activity change, negative = cytotoxicity
21 | COC(=O)[C@@H](N)CCCN/C(N)=N/[N+](=O)[O-] | 5.54% [at 35.3 µM] (inactive)
22 | ClCC1CO1 (stereo not given) | -26.4% (inactive)
23 | ClCCCCCCCl | 7.38% (inactive)
24 | C[C@H]1CCCC(=O)CCC/C=C/c2cc(O)cc(O)c2C(=O)O1 | 10.9% [at 35.3 µM] (inactive)
25 | Cn1c(CCCC(=O)O)nc2cc(N(CCCl)CCCl)ccc21 | -17.6% [at 35.3 µM] (inactive)
26 | C=C(Cl)CCl | 0.194% (inactive)
27 | NCC1(CC(=O)O)CCCCC1 | -0.773% [at 35.3 µM] (inactive)
28 | CCNc1nc(Cl)nc(NC(C)(C)C)n1 | 15.5% (inactive)
29 | Cc1ccc(-c2nc3ccc(C)cn3c2CC(=O)N(C)C)cc1 | 11% [at 35.3 µM] (inactive)
30 | O=C(NC(=O)c1c(F)cccc1F)Nc1cc(Cl)c(F)c(Cl)c1F | -2.45% (inactive)
31 | ClC(Cl)(Cl)Cl | 2.05% (inactive)
32 | CC(=O)CN(CC(C)=O)N=O | 4.53% (inactive)
33 | N#CC(Br)(Br)C(N)=O | -1.62% (inactive)
34 | S=C=S | 4.28% (inactive)
35 | CCCOc1nn(C(=O)NS(=O)(=O)c2ccccc2C(=O)OC)c(=O)n1C | 3.92% (inactive)
36 | ClCOCCl | -7.3% (inactive)
37 | CCNc1nc(NCC)nc(SC)n1 | 8.44% (inactive)
38 | N=C(N)[Se] | -5.1% (inactive)
39 | CCOC(=O)C(SP(=S)(OC)OC)c1ccccc1 (stereo not given) | 5.61% (inactive)
40 | C#CCOC(=O)/C=C(C)/C=C/CC(C)CCCC(C)C (stereo not given) | 6.88% (inactive)
